Data reported in PubChem BioAssay (Tox21).
Inconclusive results are not listed. The source made the active and inactive calls. Unless noted, calls come from the whole dose curve; as a rule, active = well fitted curve in the direction sought with a large enough effect in the repeat runs; inconclusive = weak or mixed curves; inactive = no such curve, though single readings can be large; an effect the other way counts as inactive or inconclusive.

Legend:
[1] = A CellTox Green Cytotoxicity Assay to monitor cytotoxicity in HEK293 cells - 32 hour (AID 1224881); note: nearly all actives have a fitted effect of over 40% in size
Summary of the method: (§1)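 Homogeneous no-lysis format: HEK293 cell suspension mixed with CellTox Green reagent, seeded, incubated 5 h at 37 C/5% CO2, then dosed by pintool with compound in DMSO.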

[2] = A CellTox Green Cytotoxicity Assay to monitor cytotoxicity in HepG2 cells - 0 hour (AID 1224882); note: nearly all actives have a fitted effect of over 35% in size
Summary of the method: (§2)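 Fluorescent DNA-binding dye, 600 HepG2 cells/well, 5 h preincubation then compound in DMSO; same plates read at 0–40 h, 37 C.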

[3] = A CellTox Green Cytotoxicity Assay to monitor cytotoxicity in HepG2 cells - 32 hour (AID 1224883); note: nearly all actives have a fitted effect of over 50% in size
Summary of the method: as §2

[4] = A CellTox Green Cytotoxicity Assay to monitor cytotoxicity in HEK293 cells - 8 hour (AID 1224884); note: nearly all actives have a fitted effect of over 35% in size
Summary of the method: as §1

[5] = qHTS RealTime-Glo MT Cell Viability Assay in HepG2 cells - 16 hour (AID 1224885); note: nearly all actives have a fitted effect of over 50% in size
Summary of the method: (§3)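 Luminescence read-out: viable HepG2 cells reduce a prosubstrate to a NanoLuc substrate, giving a signal proportional to live cell number. Reads taken at 0, 8, 16, 24, 32 and 40 h of compound exposure at 37 C.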

[6] = qHTS RealTime-Glo MT Cell Viability Assay in HEK293 cells - 24 hour (AID 1224886); note: top concentration of the series differs between compounds; nearly all actives have a fitted effect of over 50% in size
Summary of the method: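 Nonlytic real-time viability readout: viable cells convert prosubstrate to NanoLuc substrate, giving luminescence proportional to live cell number. HEK293, 600 cells/well, compound added after 5 h, continuous culture at 37 C.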

[7] = qHTS RealTime-Glo MT Cell Viability Assay in HEK293 cells - 8 hour (AID 1224887); note: top concentration of the series differs between compounds; nearly all actives have a fitted effect of over 50% in size
Summary of the method: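 Measured as luminescence from the same continuously cultured HEK293 wells at successive time points (0, 8, 16, 24, 32, 40 h) after compound addition. Reagent present from seeding; dosing at 5 h; incubation 37 C.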

[8] = A CellTox Green Cytotoxicity Assay to monitor cytotoxicity in HEK293 cells - 16 hour (AID 1224888); note: nearly all actives have a fitted effect of over 35% in size
Summary of the method: as §1

[9] = qHTS RealTime-Glo MT Cell Viability Assay in HepG2 cells - 0 hour (AID 1224889); note: nearly all actives have a fitted effect of over 50% in size
Summary of the method: as §3

[10] = A CellTox Green Cytotoxicity Assay to monitor cytotoxicity in HepG2 cells - 8 hour (AID 1224890); note: nearly all actives have a fitted effect of over 45% in size
Summary of the method: as §2

[11] = qHTS assay to identify small molecule antagonists of the estrogen receptor alpha (ER-alpha) signaling pathway using the BG1 cell line in the presence of 0.1 nM 17-beta-estradiol - cell viability counter screen (AID 1259241); note: nearly all actives have a fitted effect of over 40% in size
Summary of the method: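 CellTiter-Fluor read (30 min, 37C) on ER-alpha/ERE-luc VM7Luc4E2 cells; 22 hr compound treatment; agonist 0.1 nM E2 final; same-well multiplex.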

[12] = qHTS assay to identify small molecule antagonists of the androgen receptor (AR) signaling pathway using the MDA cell line in the presence of 0.5 nM R1881 - cell viability counter screen (AID 1259242); note: nearly all actives have a fitted effect of over 45% in size
Summary of the method: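 Human breast carcinoma MDA-kb2 cells, cultured without CO2, receive compounds alongside 0.5 nM (final) R1881 agonist. After 16 hr at 37C, viability is taken as live-cell protease signal.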

[13] = target: Estrogen receptor (Homo sapiens) (UniProt P03372); assay: qHTS assay to identify small molecule antagonists of the estrogen receptor alpha (ER-alpha) signaling pathway using the BG1 cell line in the presence of 0.1 nM 17-beta-estradiol (AID 1259244); note: nearly all actives have a fitted effect of over 50% in size
Sequence of Estrogen receptor (Homo sapiens) (P03372 whole entry, looked up): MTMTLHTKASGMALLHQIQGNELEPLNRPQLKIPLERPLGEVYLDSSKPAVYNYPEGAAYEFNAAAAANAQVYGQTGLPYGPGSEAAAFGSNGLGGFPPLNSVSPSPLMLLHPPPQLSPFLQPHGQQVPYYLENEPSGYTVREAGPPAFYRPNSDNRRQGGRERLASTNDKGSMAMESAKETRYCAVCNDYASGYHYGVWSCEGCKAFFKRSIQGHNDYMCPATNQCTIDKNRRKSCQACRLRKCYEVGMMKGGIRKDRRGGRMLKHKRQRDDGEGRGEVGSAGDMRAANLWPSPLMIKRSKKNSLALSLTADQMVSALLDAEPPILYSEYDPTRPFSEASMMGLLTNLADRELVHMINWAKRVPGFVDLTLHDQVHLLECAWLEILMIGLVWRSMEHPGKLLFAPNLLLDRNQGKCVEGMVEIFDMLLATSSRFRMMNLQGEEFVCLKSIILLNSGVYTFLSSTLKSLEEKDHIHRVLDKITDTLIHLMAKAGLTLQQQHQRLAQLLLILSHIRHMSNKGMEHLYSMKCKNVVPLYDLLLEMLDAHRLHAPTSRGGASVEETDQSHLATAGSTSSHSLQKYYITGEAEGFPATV
Summary of the method: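 Seeding of stripped-serum-adapted VM7Luc4E2 cells, 24 h attachment, compound transfer, then 0.1 nM final 17beta-estradiol; after 22 h incubation, ONE-Glo reagent and luminescence reading.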

[14] = qHTS assay to identify small molecule phospholipidosis (PLD) inducers (AID 1259344; active = well fitted curve in the direction sought with a large enough effect; an effect the other way counts as inactive or inconclusive)
Summary of the method: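 Phospholipid accumulation was scored by imaging: fixed, Hoechst-counterstained HepG2 cells stained with LipidTOX Red after 24 h compound exposure at 37 C. Read-outs were pit count and pit intensity per well or per cell, with amiodarone and DMSO controls.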

[15] = qHTS assay to identify small molecule HDAC inhibitors (AID 1259364);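 note: wild-type HCT-116 cells with endogenous class I/II HDAC activity; top concentration of the series differs between compounds; nearly all actives have a fitted effect of over 45% in size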
Summary of the method: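 After a 2 hr compound incubation (37C, 5% CO2), HCT-116 cells seeded at 1,500/well the day before received HDAC-Glo reagent; signal read as luminescence after 30 min at room temperature.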

[16] = qHTS assay to identify small molecule HDAC inhibitors - cell viability counter screen (AID 1259365)
Summary of the method: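 To flag cytotoxic hits, 1,500 wild-type HCT-116 cells per well, plated the day before, receive test compounds for 2hr at 37 C before CellTiter-Glo reagent and a luminescence read.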

[17] = qHTS assay to identify small molecule agonists of the sonic hedgehog signaling (Shh) pathway - cell viability counter screen (AID 1259366); note: nearly all actives have a fitted effect of over 50% in size
Summary of the method: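 Fluorescence from CellTiter-Fluor reports live cells in this counter screen. NIH/3T3-derived Gli1-Luc reporter cells receive test compounds for 24hr at 37C; reagent goes in at 23hr.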

[18] = qHTS assay to identify small molecule agonists of the sonic hedgehog signaling (Shh) pathway (AID 1259368; calls by dose curve;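 note: NIH/3T3-derived 3T3Gli1-Luc cells carrying a stable Gli1-driven firefly luciferase reporter; series mostly up to about 92 µM; nearly all actives have a fitted effect of over 15% in size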)
Summary of the method: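 Stable NIH/3T3 Gli1-Luc reporter clone; 24 hr cpd exposure after a 4 hr settling period; luminescence endpoint.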

[19] = qHTS assay to identify small molecule antagonists of the sonic hedgehog signaling (Shh) pathway - cell viability counter screen (AID 1259367); note: nearly all actives have a fitted effect of over 55% in size
Summary of the method: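 Viability was read by CellTiter-Fluor fluorescence in the same wells, reagent added 23 hr into compound treatment and incubated 1 hr at 37C. The 3T3 Gli1-Luc reporter cells (2,000/well) received conditioned medium after compound and ran 24 hr.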

[20] = target: Androgen receptor (Homo sapiens) (UniProt P10275); assay: qHTS assay to identify small molecule antagonists of the androgen receptor (AR) signaling pathway using the MDA cell line in the presence of 0.5 nM R1881 (AID 1259243); note: nearly all actives have a fitted effect of over 50% in size
Sequence of Androgen receptor (Homo sapiens) (P10275 whole entry, looked up): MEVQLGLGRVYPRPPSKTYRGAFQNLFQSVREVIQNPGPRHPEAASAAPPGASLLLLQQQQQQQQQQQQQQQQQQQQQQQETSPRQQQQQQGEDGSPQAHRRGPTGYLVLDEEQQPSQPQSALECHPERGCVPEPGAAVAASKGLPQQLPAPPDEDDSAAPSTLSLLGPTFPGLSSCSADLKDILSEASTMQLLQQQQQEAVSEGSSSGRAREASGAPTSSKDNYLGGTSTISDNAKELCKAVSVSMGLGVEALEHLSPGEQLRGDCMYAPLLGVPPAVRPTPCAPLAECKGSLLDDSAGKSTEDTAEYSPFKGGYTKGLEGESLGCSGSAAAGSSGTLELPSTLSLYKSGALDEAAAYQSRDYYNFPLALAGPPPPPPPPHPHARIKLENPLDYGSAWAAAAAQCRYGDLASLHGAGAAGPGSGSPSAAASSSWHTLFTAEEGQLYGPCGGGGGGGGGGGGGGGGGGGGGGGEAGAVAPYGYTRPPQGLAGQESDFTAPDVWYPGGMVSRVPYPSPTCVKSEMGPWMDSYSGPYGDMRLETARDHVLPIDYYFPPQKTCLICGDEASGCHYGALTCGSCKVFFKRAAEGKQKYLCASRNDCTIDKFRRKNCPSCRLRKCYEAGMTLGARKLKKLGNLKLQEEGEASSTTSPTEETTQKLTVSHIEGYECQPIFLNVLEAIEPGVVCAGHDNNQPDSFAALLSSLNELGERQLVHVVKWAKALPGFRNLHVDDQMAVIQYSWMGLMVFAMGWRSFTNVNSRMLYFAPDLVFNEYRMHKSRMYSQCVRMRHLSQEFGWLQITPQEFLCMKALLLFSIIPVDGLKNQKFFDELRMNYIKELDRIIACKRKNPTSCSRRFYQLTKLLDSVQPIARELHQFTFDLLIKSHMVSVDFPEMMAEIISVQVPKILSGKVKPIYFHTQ
Summary of the method: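 Cells: MDA-kb2 (MMTV-luc). Stimulus: 0.5 nM R1881. Time: 16 hr, 37C, no CO2. Detection: ONE-Glo luminescence after 30 min at RT.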
% is set by controls: 0 for no effect and ±100 for the full control effect.

CCN(CC)CCc1nc(-c2ccccc2)no1
inactive: Potency [1] | Potency [2] | Potency [3] | Potency [4] | Potency [5] | Potency [6] | Potency [7] | Potency [8] | Potency [9] | Potency [10] | Potency [11] | Potency [12] | Potency [13] | Potency [14] | Potency [15] | outcome [16] | Potency [17] | outcome [18]

CCOC(=O)CC(C)C
inactive: Potency [1] | Potency [2] | Potency [3] | Potency [4] | Potency [5] | Potency [6] | Potency [7] | Potency [8] | Potency [9] | Potency [10] | Potency [11] | Potency [12] | Potency [13] | Potency [15] | outcome [16] | Potency [17] | Potency [19] | outcome [18]

N#Cc1c(F)cccc1F
inactive: Potency [1] | Potency [2] | Potency [3] | Potency [4] | Potency [5] | Potency [6] | Potency [7] | Potency [8] | Potency [9] | Potency [10] | Potency [11] | Potency [12] | Potency [15] | outcome [16] | Potency [17] | Potency [19] | outcome [18]

CCCCCCCCCC(=O)OCC
inactive: Potency [1] | Potency [2] | Potency [3] | Potency [4] | Potency [5] | Potency [6] | Potency [7] | Potency [8] | Potency [9] | Potency [10] | Potency [11] | Potency [12] | Potency [13] | Potency [15] | outcome [16] | Potency [17] | Potency [19] | outcome [18]

O=C(O)COC(=O)Cc1ccccc1Nc1c(Cl)cccc1Cl
inactive: Potency [1] | Potency [2] | Potency [3] | Potency [4] | Potency [5] | Potency [6] | Potency [7] | Potency [8] | Potency [9] | Potency [10] | Potency [11] | Potency [20] | Potency [13] | Potency [14] | Potency [15] | outcome [16] | Potency [17] | Potency [19] | outcome [18]

CCCCOC(O)CC (stereo unspecified)
inactive: Potency [1] | Potency [2] | Potency [3] | Potency [4] | Potency [5] | Potency [6] | Potency [7] | Potency [8] | Potency [9] | Potency [10] | Potency [11] | Potency [20] | Potency [13] | Potency [15] | outcome [16] | Potency [17] | Potency [19] | outcome [18]

NC(=S)N/N=C/c1cccnc1
inactive: Potency [1] | Potency [2] | Potency [3] | Potency [4] | Potency [5] | Potency [6] | Potency [7] | Potency [8] | Potency [9] | Potency [10] | Potency [11] | Potency [12] | Potency [20] | Potency [14] | Potency [15] | outcome [16] | Potency [17] | Potency [19] | outcome [18]

Cc1ncsc1CCO
inactive: Potency [1] | Potency [2] | Potency [3] | Potency [4] | Potency [5] | Potency [6] | Potency [7] | Potency [8] | Potency [9] | Potency [10] | Potency [11] | Potency [12] | Potency [13] | Potency [15] | outcome [16] | Potency [17] | Potency [19] | outcome [18]

C=CCCCCCC
inactive: Potency [1] | Potency [2] | Potency [3] | Potency [4] | Potency [5] | Potency [6] | Potency [7] | Potency [8] | Potency [9] | Potency [10] | Potency [11] | Potency [12] | Potency [13] | Potency [15] | outcome [16] | Potency [17] | Potency [19] | outcome [18]

CCCCCCCCCCCCCCCCCBr
inactive: cytotoxicity increase [1] -9.33% [at 15.8 µM] | cytotoxicity [2] -6.85% [at 15.8 µM] | cytotoxicity increase [3] -10.1% [at 15.8 µM] | cytotoxicity increase [4] -3.41% [at 15.8 µM] | activity change, negative = cytotoxic [5] -3.91% [at 15.8 µM] | activity change, negative = cytotoxicity [6] -0.166% [at 15.8 µM] | activity change, negative = cytotoxicity [7] 2.84% [at 15.8 µM] | activity change [8] -5.91% [at 15.8 µM, stronger effect = higher value] | activity change, negative = cytotoxicity [9] -6.2% [at 15.8 µM] | cytotoxicity increase [10] -11.1% [at 15.8 µM] | activity change, negative = cytotoxicity [11] 5.52% [at 19 µM] | viability change, negative = cytotoxic [12] -0.565% [at 19 µM] | activity change, negative = inhibition [15] 6.57% [at 19 µM] | activity change, negative = cytotoxicity [16] 0.135% [at 19 µM] | viability change, negative = cytotoxic [17] -1.63% [at 19 µM] | viability change, negative = cytotoxic [19] -1.98% [at 19 µM] | activity change [18] -0.456% [at 18.9 µM]

CCCCOCCOCCOCCOCCO
inactive: Potency [1] | Potency [2] | Potency [3] | Potency [4] | Potency [5] | Potency [6] | Potency [7] | Potency [8] | Potency [9] | Potency [10] | Potency [11] | Potency [12] | Potency [13] | Potency [15] | Potency [17] | Potency [19] | outcome [18]

CC(=O)c1ccc2c(c1)[C@H](NC(=O)c1ccc(F)cc1)[C@@H](O)C(C)(C)O2
inactive: Potency [1] | Potency [2] | Potency [3] | Potency [4] | Potency [5] | Potency [6] | Potency [7] | Potency [8] | Potency [9] | Potency [10] | Potency [11] | Potency [12] | Potency [15] | outcome [16] | outcome [18]

CC(=O)Nc1ccc(/C=N/NC(N)=S)cc1
inactive: Potency [1] | Potency [2] | Potency [3] | Potency [4] | Potency [5] | Potency [6] | Potency [7] | Potency [8] | Potency [9] | Potency [10] | Potency [11] | Potency [12] | Potency [14] | Potency [15] | outcome [16] | Potency [17] | outcome [18]

CCCCCCCCCCCCCCCBr
inactive: Potency [1] | Potency [2] | Potency [3] | Potency [4] | Potency [5] | Potency [6] | Potency [7] | Potency [8] | Potency [9] | Potency [10] | Potency [11] | Potency [12] | Potency [13] | Potency [15] | outcome [16] | Potency [17] | outcome [18]
